# Measured values published in PubChem BioAssay AID2240 (Broad Institute, 2010).
# The whole screen tested about 37,000 compounds, of which about 100 (0.27%) were called active. Many of the other results were omitted from the sample, so actives are more common in it than they were. Values without a mark were called inactive. Cut-off read from the data, not from the text of the source: active = inhibition above about 85%; inconclusive = no clear call, values can overlap the other calls; inactive = below about 68%.
# Assay: blocks MITF activity, primary screen, MITF inhibitor project, cell-based, luminescence (AID 2240);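 note: human melanocyte line stably carrying TRPM1 promoter luciferase reporter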
# Details: TRPM1 promoter luciferase, 24 h, active compounds read high, concentration not given here
row,SMILES,inhibition
1,COc1ccc(NC(=O)Nc2ccc3c(c2)CC(=O)N([C@@H](C)CO)C[C@@H](C)[C@@H](CN(C)Cc2ccc(C(F)(F)F)cc2)O3)cc1,40.7%
2,C[C@@H]1CN([C@@H](C)CO)C(=O)c2cc(NC(=O)Nc3ccc(C(F)(F)F)cc3)ccc2O[C@@H]1CN(C)Cc1ccncc1,0.516%
3,C[C@@H]1CN([C@H](C)CO)C(=O)c2cc(N(C)C)ccc2O[C@@H]1CN(C)S(=O)(=O)c1cn(C)cn1,0.48%
4,Cc1ccc(NC(=O)c2cccc(N(C)C)c2)cc1NC(=O)c1ccc(O)cc1,-40.4%
5,Oc1ccc(CN2CCCC2)c2cccnc12,40.6%
6,C/C=C(/C)C(=O)O[C@H]1CC(C)(C)C[C@H]2C3=CCC4[C@@]5(C)CC[C@H](O[C@@H]6O[C@H](C(=O)O)[C@@H](O[C@@H]7O[C@H](CO)[C@H](O)[C@H](O)[C@H]7O[C@@H]7O[C@H](CO)[C@@H](O)[C@H](O)[C@H]7O)[C@H](O)[C@H]6O[C@@H]6O[C@@H](C)[C@H](O)[C@@H](O)[C@H]6O)C(C)(C)C5CC[C@@]4(C)[C@]3(C)[C@@H](O)[C@@H](O)[C@@]12CO (some centres undefined),93.6% (active)
7,O=C(O)c1cccc(S(=O)(=O)Nc2ccc(O)cc2Sc2nc3ccccc3s2)c1,7.04%
8,O=C(NCCN1CCCCC1)Nc1cccc2ccccc12,5.31%
9,CCN(c1ccccc1)S(=O)(=O)c1ccc(C)cc1,12.9%
10,Cc1ccc(C)c(NC(=O)CCC(=O)O)c1,-5.62%
11,Cc1noc(C)c1NC(=O)Nc1ccc2c(c1)C(=O)N([C@H](C)CO)C[C@H](C)[C@@H](CN(C)C(=O)Nc1ccc(C(F)(F)F)cc1)O2,-13.6%
12,CN(CC(=O)Nc1ccc(Br)cc1)S(=O)(=O)c1ccc2ccccc2c1,11%
13,C[C@@H]1CCCCO[C@@H](CN(C)C)[C@@H](C)CN([C@H](C)CO)C(=O)c2cc(N(C)C)ccc2O1,5.75%
14,COc1ccc(NC(=O)Nc2cccc3c2O[C@@H](CN(C)S(=O)(=O)c2ccc(C)cc2)[C@H](C)CN([C@@H](C)CO)C3=O)cc1,-6.48%
15,C/C=C(\C)C(=O)OC(/C=C/C(O)C(C)O)C1C=CC(=O)O1 (centres undefined),-20%
16,C[C@H](CO)N1C[C@H](C)[C@H](CN(C)Cc2ccc(-c3ccccc3)cc2)Oc2ccc(NS(=O)(=O)c3ccccc3)cc2C1=O,0.813%
17,Cc1ccc(S(=O)(=O)N(C)C[C@H]2Oc3c(NS(=O)(=O)c4cccs4)cccc3C(=O)N([C@@H](C)CO)C[C@@H]2C)cc1,0.709%
18,O=C(CCn1nc(-c2ccccc2)c2ccccc2c1=O)Nc1cccc(Br)c1,6.27%
19,Cc1ccc(-n2c(SCC(=O)Nc3cccc(C)c3C)nc3ccccc3c2=O)cc1,14.3%
20,CC(=O)Nc1nc2ccccc2s1,-10.3%

row,SMILES,inhibition
1,CS(=O)(=O)N(CC(=O)Nc1cc(C(F)(F)F)ccc1Cl)c1ccccc1Br,-1.7%
2,C[C@H]1CN([C@@H](C)CO)C(=O)Cc2cc(NS(=O)(=O)c3ccc(Cl)cc3)ccc2O[C@H]1CN(C)S(C)(=O)=O,0.52%
3,C[C@@H]1CN([C@H](C)CO)C(=O)Cc2cc(NC(=O)Nc3ccc4c(c3)OCO4)ccc2O[C@@H]1CN(C)C(=O)Nc1ccccc1,8.24%
4,C[C@@H]1CN([C@@H](C)CO)C(=O)c2cc(NS(=O)(=O)c3ccc(F)cc3)ccc2O[C@@H]1CN(C)C(=O)NC1CCCCC1,1.15%
5,COc1ccccc1NC(=O)C1=C(C)Nc2nnnn2C1c1ccccc1OCc1ccccc1 (centres undefined),41.2%
6,COc1ccccc1NC(=O)CN(c1ccc(Br)c(C)c1)S(C)(=O)=O,-1.36%
7,C[C@H](CO)N1C[C@H](C)[C@H](CN(C)C(=O)Nc2ccccc2)Oc2c(NC(=O)Nc3ccc(C(F)(F)F)cc3)cccc2C1=O,21.9%
8,CN(c1ccc(C(=O)NCc2ccccn2)cc1)S(C)(=O)=O,-16%
9,CC1OC(OC2C(OC3C(O[C@H]4CC[C@@]5(C)C(CC[C@]6(C)C5CC=C5[C@@H]7CC(C)(C)C[C@@H](O)[C@]7(C)CC[C@]56C)C4(C)C)OC(C(=O)O)C(O)C3O)OC(CO)C(O)C2O)C(O)C(O)C1O (some centres undefined),-6.6%
10,CC1=C(C(=O)OCc2ccccc2)OC(N)=C(C#N)C1c1ccc(F)cc1 (centres undefined),-8.27%
11,COc1ccc(S(=O)(=O)Nc2ccc3c(c2)CC(=O)N([C@@H](C)CO)C[C@@H](C)[C@@H](CN(C)C)O3)cc1,-7.94%
12,C[C@@H]1CN([C@H](C)CO)C(=O)c2cc(NS(=O)(=O)c3cn(C)cn3)ccc2O[C@H]1CN(C)S(=O)(=O)c1ccc(Cl)cc1,-0.174%
13,Cc1scc(C(=O)NCCc2ccc(S(N)(=O)=O)cc2)c1-c1ccccc1,5.94%
14,CC(C)NC(=O)Nc1ccc2c(c1)C(=O)N([C@H](C)CO)C[C@H](C)[C@@H](CN(C)CC1CCCCC1)OCCCC[C@@H](C)O2,0.663%
15,Oc1c(Cl)cc(Cl)c(Cl)c1Cc1c(O)c(Cl)cc(Cl)c1Cl,93.7% (active)
16,CC(C)NC(=O)Nc1ccc2c(c1)C(=O)N([C@@H](C)CO)C[C@H](C)[C@H](CN(C)S(=O)(=O)c1cccs1)O2,-11.3%
17,O=C(CSc1nnc2n1CCCN2)c1ccccc1,-27.2%
18,CCCC1CCC(c2ccc(OC(=O)c3ccco3)cc2)CC1 (centres undefined),-3.57%
19,C[C@H](CO)N1C[C@H](C)[C@H](CN(C)S(=O)(=O)c2cn(C)cn2)Oc2c(NC(=O)c3ccc(-c4nccs4)cc3)cccc2C1=O,-4.22%
